Screens deposited in PubChem BioAssay by National Center for Advancing Translational Sciences (NCATS).
The list is not random: actives were taken first. Their share in the collection is about 19%.
IL1B secr inh – inhibitors of inflammasome signaling (IL-1 beta secretion); 4.7% of 360,000 active; THP-1 LPS/ATP IL-1B secretion, AlphaLISA, 16 h; hits give low values; activity change, % at 57.5 µM; in the data active means activity change below about -50%; inconclusive means mostly about -30% to -49%
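Secreted IL-1B measured by AlphaLISA bead assay after 16 h compound exposure of THP-1 cells; compounds (final up to 57.5 uM) added 1 h before LPS (250 ng/mL) and ATP (1.25 mM) stimulation; lower signal means less secretion.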
ELG1 repair inh – blocks ELG1-dependent DNA repair in HEK293T cells; 2.3% of 330,000 active; Potency, µM (titrated, usually from 46.1 µM), inactives show at the top dose activity change, negative = inhibition, actives largely listed as inhibitors; HEK293T ELG1-luciferase reporter, luminescence, 16 h; DNA damage induced by 5-fluorouridine; AID 504467; further: potency means the concentration at half of the fitted maximal effect; nearly all actives have a fitted effect of over 55% in size
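5-Fluorouridine DNA damage + compound/DMSO, 2,000 cells/well, 16 h, 37 °C/5% CO2. ONE-Glo, 30 min RT, luminescence. Readout = decrease in reporter signal.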
HT1080 IDH1KD tx – toxicity to HT-1080 IDH1 knockdown cells (counter line); HT-1080 IDH1 knockdown viability, ATP luminescence, 48 h; Potency, µM (highest dose often 46.1 µM), inactives show at the top dose activity, negative = toxicity, actives largely listed as cytotoxic; AID 686971; 2% of 360,000 active;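 further: potency means the concentration at half of the fitted maximal effect; 0% = DMSO wells and -100% = cell-free medium wells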
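Using the IDH1-knockdown HT-1080 line run in the same batch and compound series as the NT line, viability after 48 h at 37 °C was determined by CellTiter-Glo luminescence and expressed as % activity.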
HT1080NT lethal – kills 2HG-producing HT-1080-NT fibrosarcoma cells | HT-1080-NT fibrosarcoma viability, CellTiter-Glo ATP luminescence, 48 h | Potency, µM (top dose mostly 46.1 µM), for inactives: top-dose activity, negative = less viability, hits mostly cytotoxic | 1.6% of 360,000 active;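 further: NT is the 2HG producing partner of a matched IDH1 knockdown line; potency means the concentration at half of the fitted maximal effect; 0% = DMSO-treated cells and -100% = media-only wells without cells; nearly all actives have a fitted effect of over 55% in size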
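Read-out is CellTiter-Glo luminescence after 10 minutes at room temperature, following 48 hours' compound treatment of HT-1080-NT cells (750 cells/well, RPMI, 5% FBS, 37 degrees C).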
TDP1 cell noCPT – qHTS for Inhibitors of human tyrosyl-DNA phosphodiesterase 1 (TDP1): qHTS in cells in absence of CPT; DT40 Tdp1-/- hTDP1 cells, no CPT, ATP luminescence, 48 h; Potency, µM (series often up to 46.2 µM), without a hit: at the highest dose activity change, negative = growth inhibition, most hits filed as inhibitors; 15% of 420,000 active; AID 686978, 2013; further: potency means the concentration at half of the fitted maximal effect; nearly all actives have a fitted effect of over 55% in size
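Stably hTDP1-transfected Tdp1-null chicken DT40 cells were treated with library compounds minus camptothecin and grown for at least 48 hr at 37 °C, after which cellular ATP was quantified by luminescence.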
TDP1 cell CPT – DT40-hTDP1 cell growth loss with CPT | AID 686979 | Potency, µM (series often up to 46.2 µM), inactives show at the highest dose activity change, negative = growth inhibition, hits mostly inhibitors | 12% of 420,000 active | chicken DT40 Tdp1-/-;hTDP1 cells + 20 nM CPT, ATP luminescence, 48 h; further: potency means the concentration at half of the fitted maximal effect; nearly all actives have a fitted effect of over 55% in size
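Cell growth measured by CellTiter-Glo luminescence after a minimum 48 h, 37 C compound exposure with 20 nM CPT in Tdp1-knockout DT40 cells stably expressing hTDP1, seeded 400/well; qHTS titration format.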
Numbers without * were called inactive; i = inactive; ? = inconclusive; . = no result given; [ ] = another dose, or the depositor's remark. Unless noted, the call rests on the fitted dose curve; in most records, active means well fitted curve in the direction sought with a large enough effect; inconclusive means small, poorly fitted or top-dose-only effect, or another doubt; inactive means no such curve, though single readings can be large; an effect the other way counts as inactive or inconclusive. Unless noted, on the % scale 0 is the no-effect control and ±100 the full control effect.

SMILES | IL1B secr inh | ELG1 repair inh | HT1080 IDH1KD tx | HT1080NT lethal | TDP1 cell noCPT | TDP1 cell CPT
O=C(c1ccc(Cn2cc([N+](=O)[O-])cn2)o1)N1CCCCCC1 | 9 | 1% | 11% | 17% | 9% | -4%
CCc1ccc(NC(=O)c2cnc(SC)nc2C)cc1 | 22 | ? | -5% | 0% | -25% | ?
N#C/C(=C\c1ccc(Cl)c([N+](=O)[O-])c1)c1ccccn1 | -97* | ? | 10µM* | 15µM* | 21µM* | 21µM*
C/C=C/c1cnc2c(c1)C(=O)N([C@H](C)CO)C[C@@H](C)[C@@H](CN(C)C(=O)NC1CCCC1)O2 | -1 | . | -2% | -2% | -1% | -4%
O.O=C([O-])CC([S-])C(=O)[O-].[Au+].[Na+].[Na+] (configuration not stated) | . | . | . | . | 0% | -22%
Cc1ccc(S(=O)(=O)N2CCC(=O)N(CCOCc3ccc(Cl)cc3)CC2)cc1 | -16 | -19% | -2% | -20% | 16µM* | 12µM*
COC(=O)c1ccc(CCc2cc(O)c(Br)cc2O)cc1 | -79* | . | -28% | -29% | 2.3µM* | 2.1µM*
COc1ccc(NC(=O)C2CCCO2)cc1 (configuration not stated) | 2 | ? | -7% | -3% | 18% | 2%
CCN(c1ccccc1)S(=O)(=O)c1ccc(OC)c(NC(=O)c2cc(Cl)ccn2)c1 | 9 | 5% | 0% | -1% | ? | ?
CCOc1ccc(NC(=O)Cn2c(CCC(=O)O)ccc2-c2ccc(Cl)cc2)cc1 | . | . | . | . | -4% | -1%
CSc1ccccc1NC(=O)c1ccccc1N(Cc1ccccc1)S(C)(=O)=O | -3 | -13% | -29% | -3% | ? | -21%
CC(C)(C)c1ccc(O)c(N=Cc2cc(Br)ccc2O)c1 | 55 | 3% | 5% | 4% | 26µM* | ?
Cc1c(F)c(N2CCNC(C)C2)cc2c1c(=O)c(C(=O)O)cn2C1CC1 (configuration not stated) | . | . | . | . | 4% | 0%
COc1ccc(Cn2ccnc2SCC(=O)Nc2ccc(F)cc2F)cc1 | 0 | . | -3% | -1% | 23µM* | ?
CC(=O)N1c2ccccc2C2CCCC[C@@H]21 (some centres not stated) | 63 | ? | 5% | 12% | -28% | -16%
Cc1nc2ccccc2nc(C)c1=NOCC(=O)N(c1ccccc1)C(C)C | 43 | ? | -1% | 0% | 18µM* | ?
CCn1c(CCNC(=O)c2ccc(C)cc2)nnc1SCc1ccc(Cl)c(Cl)c1 | ? | ? | -13% | -13% | 23µM* | 21µM*
Cc1cccc2cc(CN(CC3CCCO3)C(=O)C3CC3)c(N(C)C)nc12 (configuration not stated) | . | . | . | . | 1% | -3%[9.04 µM]
COc1ccc(C#Cc2cccc(-c3nc(C(=O)NCc4ccc(Oc5ccccc5)cc4)cc4c3[C@@H](CCO)N(S(=O)C(C)(C)C)C4)c2)cc1OC (some centres not stated) | -11 | . | ? | 21µM* | ? | ?
Cc1nc(N2CCOCC2)c2c(C)c(C(=O)Nc3ccccc3Cl)sc2n1 | -4 | 5% | -2% | -16% | ? | -13%
COc1ccc(-c2ccc(NCCN3CCOCC3)nn2)cc1OC | 4 | -4% | 13% | 9% | 8% | 0%
O=C(/C=C/c1ccc(Cl)cc1)N1CCN(c2c(Cl)cccc2[N+](=O)[O-])CC1 | -76* | ? | -24% | -29% | 15µM* | ?
CCOC(=O)C1CCCN(C(=O)c2cnn3c(C(F)(F)F)cc(-c4ccccc4)nc23)C1 (configuration not stated) | -9 | -18% | -3% | 1% | 23µM* | 18µM*
CCc1nnc2c(Nc3ccc(N(CC)CC)cc3C)nc3ccccc3n12 | . | . | . | . | 18µM* | 18µM*
C=CC[C@H](CC(=O)OC(C)(C)C)C(=O)OC[C@@H]1CCCN1C(=O)[C@@H](CC=C)CC(=O)NCCO | -5 | 5% | 15% | 12% | -16% | ?
SMILES | IL1B secr inh | ELG1 repair inh | HT1080 IDH1KD tx | HT1080NT lethal | TDP1 cell noCPT | TDP1 cell CPT
O=C(CCl)N(C1CCCC1)C1CCS(=O)(=O)C1 (configuration not stated) | ? | ? | ? | ? | 15µM* | 18µM*
OC(CNC1CCCC1)COc1ccc(-c2ccccc2)cc1 (configuration not stated) | -63* | 7% | ? | ? | ? | ?
COc1ccccc1N(C)S(=O)(=O)c1ccc(Cl)c(C(=O)NCCCN2CCOCC2)c1 | i | -13% | -5% | 1% | -5% | -24%
c1ccc(-c2sc3ccccc3c2-c2ccc(OCCN3CCOCC3)cc2)cc1 | 0 | 11% | -2% | 0% | ? | -28%
Cc1cc(C(=O)OCC(=O)Nc2ccc(F)cc2F)c(C)o1 | -55* | 12% | 2% | 3% | 3% | -8%
O=C(Nc1ccc(Cl)cc1C(=O)Nc1ccccn1)c1ccco1 | -52* | ? | -23% | 2% | ? | -22%
S=C(NCCc1ccccc1)N/N=C/c1ccccc1Cl | 11 | ? | -21% | 0% | ? | ?
CCOc1cc(N2CCOCC2)c(OCC)cc1NC(=O)c1nc2nc(C)cc(C)n2n1 | 8 | 7.9µM* | 17% | 10% | 23µM* | ?
CC(C)(CO)NC(=O)c1ccc2nc(Cc3cccc(Cl)c3)oc2c1 | -3 | ? | 0% | -2% | -25% | -14%
Cc1ccc(Oc2nc(-c3cccnc3)nc3ccccc23)c([N+](=O)[O-])n1 | 9 | -17% | -18% | -13% | ? | ?
CCCN1CCN(C(=O)C(C)n2nc(C)c3sc4ccccc4c3c2=O)CC1 (configuration not stated) | -8 | -4% | -8% | -4% | 18µM* | ?
CC1CCC(C(C)C)C(OC(=O)C[n+]2cc(-c3ccc(Cl)cc3)n3c2CCC3)C1 (configuration not stated) | -86* | ? | ? | ? | 2.3µM* | 2.9µM*
O=C(Nc1nccs1)C1CCCN(S(=O)(=O)c2cccc3cccnc23)C1 (configuration not stated) | -13 | 23µM* | -2% | -8% | 15µM* | ?
CN1C(=O)C2(c3ccccc31)N(c1cccc(C(F)(F)F)c1)C(=O)CS2(=O)=O (configuration not stated) | . | . | . | . | -14% | -25%
Cc1oc(-c2cccc(Cl)c2)nc1CS(=O)(=O)CC(=O)NCCCN1CCOCC1 | 11 | 13% | -1% | 3% | -1% | 13%
